Activity calls are given as the source filed them.

This note sets out measurements from PubChem BioAssay.

One experiment has as its target Albumin (Bos taurus) (UniProt P02769). Kind of experiment: compounds binding labelled BSA control protein – biochemical, small-molecule microarray, Alexa647 label, 635/667 nm fluorescence, artefact control for SMM control protein annotation, profiling panel (AID 1118).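 Also: score merges 667 nm emission intensity and signal-to-noise per printed compound spot.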 Conditions: BSA-A647 binding, fluorescence 635 nm, higher = more signal.
The nature of experiment [1]: probe aXIP binding to arrayed compounds – biochemical, NeuroSMM set, 635/667 nm fluorescence, primary screen (AID 1119).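 Also: probe is the protein aXip251-270 applied at 1 µg/mL to compound-printed slides; binding of probe to printed compounds measured as 667 nm fluorescence plus signal to noise.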 Conditions: small-molecule microarray, higher = more signal, called active from +8 up or from −8 down.
Experiment [2] is described as follows: probe aNOTCH3 binding on compound microarray – biochemical, small-molecule microarray, 635/667 nm fluorescence, primary screen (AID 1120).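 Also: probe is a biotin-tagged antibody raised against NOTCH3 rather than NOTCH3 protein; score merges spot fluorescence near 667 nm with spot signal to noise.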 The settings on record: higher = more signal.
The nature of experiment [3]: probe aNOTCH2 binding on compound microarray – biochemical, small-molecule microarray, 635/667 nm fluorescence, primary screen (AID 1121).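 Also: score merges feature fluorescence read at 667 nm with its signal to noise.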 Conditions: higher = more signal.
Experiment [4] addresses Carbonic anhydrase 2 (Homo sapiens) (UniProt P00918). The experiment is described as follows: compounds binding carbonic anhydrase 2 – biochemical, small-molecule microarray, Alexa647-labelled CAII, profiling panel (AID 1122). The settings on record: CAII-A647 binding fluorescence, higher = more signal.
A short description of experiment [5]: COS7 lysate on small-molecule microarray, probe aHis, 635 nm (AID 1123).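 Also: z-score combines 667nm fluorescence intensity with signal-to-noise per printed compound spot.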 Conditions: COS7 cell lysate, fluorescence, higher = more signal.
Experiment [6] is described as follows: probe aLAP1 signal on lysate-treated microarray – cell lysate, small-molecule microarray, COS7 lysate, primary screen (AID 1124).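 Also: lysate comes from COS7 cells expressing LAP1 and is applied at 0.3 µg/mL; score merges spot fluorescence near 667 nm with signal-to-noise over triplicate slides.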 The settings on record: probe aLAP1, fluorescence, higher = more signal.
The next experiment has as its system Sam68 (KHDRBS1). Kind of experiment: compounds binding KHDRBS1 protein – biochemical, small-molecule microarray, 635 nm fluorescence, primary screen (AID 1125).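 Also: score merges 667 nm channel intensity with signal to noise over triplicate slides.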 The settings on record: higher = more signal.
Experiment [7] concerns Chordin-like protein 2 (CHRDL2). Kind of experiment: compounds binding chordin-like 2 – biochemical, small-molecule microarray, 635 nm fluorescence, primary screen (AID 1126).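 Also: printed compound slides probed with Chrdl2 protein at 4 µg/mL for 1 h at 4 C; score merges 667 nm emission intensity with signal to noise over three replicate slides.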 Conditions: fluorescence 635 nm, higher = more signal.
For experiment [8], the target named is Concanavalin-A (Canavalia ensiformis) (UniProt P02866). Kind of experiment: compounds binding concanavalin A lectin – biochemical, small-molecule microarray, Alexa647 label, 635 nm, artefact control for SMM control protein annotation, primary screen (AID 1127).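 Also: z combines 667 nm emission intensity with signal-to-noise across three replicate slides.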 The settings on record: ConA-A647 binding fluorescence, higher = more signal.
Sequence of Concanavalin-A (Canavalia ensiformis) (P02866 whole entry, looked up): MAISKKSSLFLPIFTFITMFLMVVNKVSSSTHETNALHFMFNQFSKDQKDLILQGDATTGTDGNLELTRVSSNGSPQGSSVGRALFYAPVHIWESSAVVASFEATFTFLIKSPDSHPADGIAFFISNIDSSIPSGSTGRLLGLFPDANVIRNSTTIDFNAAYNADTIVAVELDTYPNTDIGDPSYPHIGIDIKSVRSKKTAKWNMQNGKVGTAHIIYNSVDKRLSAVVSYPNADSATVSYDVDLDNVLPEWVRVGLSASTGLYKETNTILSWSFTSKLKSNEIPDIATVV
Experiment [9] can be described thus: compounds binding Alexa647 anti-His antibody – biochemical, small-molecule microarray, 635 nm fluorescence, artefact control for SMM control protein annotation, primary screen (AID 1128).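 Also: score merges feature fluorescence with signal-to-noise for each printed compound spot.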 The settings on record: higher = more signal.
In experiment [10] the test system is Human papillomavirus type 1a E7 protein (residues 1-88). The experiment is described as follows: HPV1a E7 small-molecule binders, primary screen, biochemical, small-molecule microarray, residues 1-88, 635 nm (AID 1129). The settings on record: small-molecule microarray binding, fluorescence 635 nm; higher = more signal.
The target of experiment [11] is Focal adhesion kinase 1 (Homo sapiens) (UniProt Q05397). The experiment is described as follows: PTK2 protein binding on printed compound slides – biochemical, small-molecule microarray, 635/667 nm fluorescence, BSA, DTT, primary screen (AID 1130).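 Also: composite of spot emission at 667 nm and signal to noise over triplicate slides.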 Conditions: 635 nm fluorescence, higher = more signal.
Sequence of Focal adhesion kinase 1 (Homo sapiens) (Q05397 whole entry, looked up): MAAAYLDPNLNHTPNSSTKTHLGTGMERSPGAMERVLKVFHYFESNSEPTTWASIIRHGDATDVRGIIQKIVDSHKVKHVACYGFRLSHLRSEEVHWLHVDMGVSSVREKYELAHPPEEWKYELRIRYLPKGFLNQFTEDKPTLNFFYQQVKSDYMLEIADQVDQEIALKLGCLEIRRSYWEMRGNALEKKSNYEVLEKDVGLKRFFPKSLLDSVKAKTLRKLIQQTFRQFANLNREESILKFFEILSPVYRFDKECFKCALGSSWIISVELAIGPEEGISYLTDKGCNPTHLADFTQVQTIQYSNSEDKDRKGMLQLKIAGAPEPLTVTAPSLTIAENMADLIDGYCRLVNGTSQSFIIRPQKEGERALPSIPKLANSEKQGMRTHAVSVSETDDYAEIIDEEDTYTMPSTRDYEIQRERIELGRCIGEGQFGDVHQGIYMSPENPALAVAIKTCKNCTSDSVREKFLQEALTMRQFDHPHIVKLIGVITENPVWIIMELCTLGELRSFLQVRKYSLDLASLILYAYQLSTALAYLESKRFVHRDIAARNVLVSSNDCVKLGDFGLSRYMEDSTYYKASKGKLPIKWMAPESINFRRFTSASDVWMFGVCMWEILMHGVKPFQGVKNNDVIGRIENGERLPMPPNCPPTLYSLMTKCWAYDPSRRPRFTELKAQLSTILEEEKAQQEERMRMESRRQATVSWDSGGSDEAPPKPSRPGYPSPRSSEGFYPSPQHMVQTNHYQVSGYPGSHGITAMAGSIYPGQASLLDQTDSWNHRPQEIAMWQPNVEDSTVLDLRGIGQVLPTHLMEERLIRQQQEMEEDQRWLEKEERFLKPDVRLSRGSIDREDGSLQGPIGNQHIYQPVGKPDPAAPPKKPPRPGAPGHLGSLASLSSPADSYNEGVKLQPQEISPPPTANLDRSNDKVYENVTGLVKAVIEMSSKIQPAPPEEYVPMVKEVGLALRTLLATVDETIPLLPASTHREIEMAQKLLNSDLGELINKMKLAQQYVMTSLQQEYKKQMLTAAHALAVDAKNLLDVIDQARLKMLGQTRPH
Experiment [12] relates to Fibrinogen (Alexa647-labelled). Kind of experiment: Alexa647-fibrinogen binding to printed small molecules – biochemical, small-molecule microarray, 635/667 nm fluorescence, artefact control for SMM control-protein annotation, profiling panel (AID 1131).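 Also: z-score merges 667 nm fluorescence with per-spot signal-to-noise over triplicate slides.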 The settings on record: fibrinogen-A647 binding fluorescence, higher = more signal.
The target of experiment [13] is Follistatin (Homo sapiens) (UniProt P19883). The experiment is described as follows: FST protein binding to printed compounds – biochemical, small-molecule microarray, 635/667 nm fluorescence, primary screen (AID 1132). The settings on record: 635 nm fluorescence, higher = more signal.
Sequence of Follistatin (Homo sapiens) (P19883 whole entry, looked up): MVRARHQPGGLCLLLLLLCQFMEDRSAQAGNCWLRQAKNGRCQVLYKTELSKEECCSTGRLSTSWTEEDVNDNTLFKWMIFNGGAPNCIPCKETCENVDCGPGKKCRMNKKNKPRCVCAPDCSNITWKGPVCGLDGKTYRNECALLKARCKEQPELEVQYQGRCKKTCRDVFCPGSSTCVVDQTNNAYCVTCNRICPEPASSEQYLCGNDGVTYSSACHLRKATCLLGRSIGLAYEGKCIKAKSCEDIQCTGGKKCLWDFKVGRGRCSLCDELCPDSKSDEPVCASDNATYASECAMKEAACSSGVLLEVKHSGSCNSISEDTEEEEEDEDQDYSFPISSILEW
Experiment [14] addresses Fibroblast growth factor 2 (Homo sapiens) (UniProt P09038). Kind of experiment: basic fibroblast growth factor binding to printed compounds – biochemical, small-molecule microarray, 635/667 nm fluorescence, primary screen (AID 1133). Conditions: FGF2, fluorescence 635/667, higher = more signal.
Experiment [15] is described as follows: JC-1 mitochondrial potential readout, lung cancer cells – cell-based, A549, JC-1 fluorescence, basal, 24 h, 100 nL, profiling panel (AID 1138).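 Also: A549 lung adenocarcinoma cells under basal conditions with no added stimulus; test concentration not given here.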 The settings on record: higher = more signal.
The test system of the next experiment is Lefty1. The experiment is described as follows: Lefty1 protein binding to printed compounds – biochemical, small-molecule microarray, 635/667 nm fluorescence, primary screen (AID 1139). The settings on record: fluorescence 635/667, higher = more signal.
For experiment [16], the system named is wheat germ agglutinin (Triticum aestivum), Alexa647-labelled. The experiment is described as follows: Alexa647-WGA lectin binding to printed small molecules – biochemical, small-molecule microarray, 635/667 nm fluorescence, artefact control for SMM control-protein annotation, profiling panel (AID 1140).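 Also: score merges 667 nm feature emission with signal to noise over triplicate slides.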 The settings on record: WGA-A647 binding, 635 nm fluorescence, higher = more signal.

Experiment [17] deals with Luciferin 4-monooxygenase (Photinus pyralis) (UniProt P08659). The experiment is described as follows: inhibition of purified Photinus pyralis luciferase – biochemical, luminescence, purified enzyme, 2006 set, primary screen (AID 1141).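 Also: cell-free assay with purified firefly luciferase at 100 ng per well in PBS; test concentration not given here.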 Conditions: purified firefly luciferase, SteadyGlo luminescence, 30 min; higher = more signal, called active from +8 up or from −8 down.
Sequence of Luciferin 4-monooxygenase (Photinus pyralis) (P08659 whole entry, looked up): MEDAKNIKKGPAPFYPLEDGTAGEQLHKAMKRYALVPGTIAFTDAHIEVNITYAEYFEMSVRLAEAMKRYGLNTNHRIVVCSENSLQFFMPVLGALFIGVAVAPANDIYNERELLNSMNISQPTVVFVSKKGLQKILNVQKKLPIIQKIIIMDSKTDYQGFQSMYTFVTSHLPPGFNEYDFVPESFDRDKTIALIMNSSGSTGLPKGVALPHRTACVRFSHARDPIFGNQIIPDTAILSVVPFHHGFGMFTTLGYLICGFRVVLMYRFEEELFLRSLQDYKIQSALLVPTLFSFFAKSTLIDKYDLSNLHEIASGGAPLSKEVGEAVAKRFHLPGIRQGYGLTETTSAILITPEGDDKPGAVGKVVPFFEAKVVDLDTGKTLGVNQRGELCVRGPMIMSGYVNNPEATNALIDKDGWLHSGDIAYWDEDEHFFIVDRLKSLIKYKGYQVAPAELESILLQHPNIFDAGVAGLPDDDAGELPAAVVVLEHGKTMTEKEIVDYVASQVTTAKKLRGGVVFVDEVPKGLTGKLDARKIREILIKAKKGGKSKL

Sequence of Albumin (Bos taurus) (P02769 whole entry, looked up): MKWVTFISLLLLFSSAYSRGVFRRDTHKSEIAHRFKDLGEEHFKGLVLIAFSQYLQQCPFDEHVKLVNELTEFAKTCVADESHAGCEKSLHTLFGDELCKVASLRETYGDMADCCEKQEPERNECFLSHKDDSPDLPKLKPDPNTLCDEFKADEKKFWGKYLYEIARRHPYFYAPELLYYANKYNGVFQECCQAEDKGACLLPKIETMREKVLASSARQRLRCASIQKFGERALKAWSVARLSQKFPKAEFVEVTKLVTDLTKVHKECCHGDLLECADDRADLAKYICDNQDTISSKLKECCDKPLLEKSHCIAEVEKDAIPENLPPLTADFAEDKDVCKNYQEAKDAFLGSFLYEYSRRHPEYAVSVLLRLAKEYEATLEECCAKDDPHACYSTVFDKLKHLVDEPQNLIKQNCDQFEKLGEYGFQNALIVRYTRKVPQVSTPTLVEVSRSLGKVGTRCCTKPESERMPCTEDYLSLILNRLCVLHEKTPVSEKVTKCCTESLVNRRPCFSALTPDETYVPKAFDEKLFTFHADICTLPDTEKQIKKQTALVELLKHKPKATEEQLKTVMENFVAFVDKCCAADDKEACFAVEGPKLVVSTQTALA
Sequence of Fibroblast growth factor 2 (Homo sapiens) (P09038 whole entry, looked up): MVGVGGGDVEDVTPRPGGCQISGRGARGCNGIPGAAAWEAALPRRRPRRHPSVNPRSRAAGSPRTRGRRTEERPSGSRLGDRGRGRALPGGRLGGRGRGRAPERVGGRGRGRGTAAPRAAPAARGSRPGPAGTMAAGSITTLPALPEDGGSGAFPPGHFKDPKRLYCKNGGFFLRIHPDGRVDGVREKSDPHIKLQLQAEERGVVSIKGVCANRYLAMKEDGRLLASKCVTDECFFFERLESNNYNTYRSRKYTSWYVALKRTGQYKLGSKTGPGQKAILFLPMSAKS

As for `O=C(NCC(F)(F)F)[C@@H]1c2ccccc2C(=O)N(C2Cc3ccccc3C2)[C@H]1c1ccc(CO)cc1`, the composite z-score was 0.0975 with Albumin (Bos taurus); -0.0362 in experiment [2]; -0.0907 in experiment [3]; 0.414 in [4]; -0.0023 in experiment [5]; 0.386 in experiment [6]. The composite z-score is -0.945 in the experiment with Sam68 (KHDRBS1); -1.3 in experiment [7]; -1 in [8]; -1.02 in experiment [9]; -0.801 in experiment [10]; -0.26 in experiment [11]. The composite z-score in experiment [12] is -1.58; in [13] it was -0.871; in experiment [14], -0.485; in the experiment with Lefty1 it was -1.25; in [16] it was -2.05. Besides, in experiment [1], the composite Z-score was -1.34 (inactive). Also, the z-score in experiment [15] was 2.62; in experiment [17] it was -1.04 (inactive).
In the case of `C=CCC1(CC=C)C[C@H]2CO[C@H](c3ccc(OC)cc3)N2C1=O`, the composite z-score in the experiment with Albumin (Bos taurus) was -1.14; in experiment [2], -0.154; in experiment [3], -0.155; in experiment [4], 0.448; in experiment [5] it was -0.348; in experiment [6], 0.157. Further, the composite z-score was -0.082 in the experiment on Sam68 (KHDRBS1); 1.3 in [7]; 0.0736 in experiment [8]; 0.413 in experiment [9]; -0.154 in experiment [10]; -0.256 in experiment [11]. Further, the composite z-score in [12] was -0.78; in experiment [13] it was 1.23; in experiment [14], 0.15; in the experiment on Lefty1, 0.458; in experiment [16], 1.28. The composite Z-score in [1] is -0.258 (inactive). In addition, the results for the z-score in experiment [15] and in experiment [17] were 1.31 and -1.13 (inactive), respectively.
As to `O=C1c2ccccc2[C@@]2(Cc3ccccc3N(CC(F)(F)F)C2=O)[C@H](c2ccc(CO)cc2)N1Cc1ccccc1C(F)(F)F`, the composite z-score with Albumin (Bos taurus) is -1.22; in [2], -0.0647; in experiment [3], -0.159; in experiment [4] it was 0.272; in experiment [5], -0.229; in experiment [6], 0.134. In addition, the composite z-score with Sam68 (KHDRBS1) is -0.142; in experiment [7], -2.04; in experiment [8], -1.83; in experiment [9] it was -1.58; in experiment [10] it was -2.19; in experiment [11], -0.795. In addition, the composite z-score in [12] is -1.47; in experiment [13], -2.04; in experiment [14] it was -0.882; in the experiment on Lefty1 it was -1.87; in experiment [16], -1.69. For the same compound, the composite Z-score in experiment [1] is 0.112 (inactive). Moreover, the z-score was 0.972 in [15] and -0.903 (inactive) in experiment [17].
As to `O=C1c2ccccc2C(=O)c2cc([C@H]3Oc4ccccc4S(=O)(=O)N4CCC[C@@H]34)ccc21`, the composite z-score is -0.791 in the experiment with Albumin (Bos taurus); -0.227 in experiment [2]; -0.0933 in experiment [3]; -0.157 in experiment [4]; -0.319 in experiment [5]; -0.235 in [6]. Moreover, the composite z-score is -1.02 with Sam68 (KHDRBS1); -0.504 in experiment [7]; -2.59 in [8]; -1.02 in experiment [9]; -0.551 in [10]; -0.953 in experiment [11]. The composite z-score was -0.91 in experiment [12]; -1.07 in experiment [13]; -0.533 in experiment [14]; -0.534 in the experiment with Lefty1; -1.26 in experiment [16]. In [1], the composite Z-score was -0.228 (inactive). Also, the z-score in experiment [15] is 1.18; in [17], -1.04 (inactive).
For `CCOC(=O)C[C@H]1[C@H](OC(=O)c2ccc(-c3ccccc3)cc2)[C@@H](NC(=O)C2CCCCC2)c2cc(OCCCO)ccc2N1C(=O)c1ccc2ccccc2n1`, the composite z-score in the experiment with Albumin (Bos taurus) is 0.821; in experiment [2], 0.0179; in [3], 0.0055; in [4], -0.252; in experiment [5] it was 0.915; in [6] it was 0.243. In addition, the composite z-score in the experiment on Sam68 (KHDRBS1) was 1.3; in experiment [7], -0.625; in experiment [8] it was 0.814; in experiment [9], 0.549; in experiment [10], 1.14; in experiment [11], 0.347. Further, the composite z-score in experiment [12] is 0.433; in experiment [13], 0.349; in [14] it was -0.243; in the experiment on Lefty1, 0.0309; in experiment [16], 0.388. Besides, the composite Z-score in experiment [1] was -0.0871 (inactive). The z-score in experiment [15] was 1.14; in experiment [17], -0.784 (inactive).
